In all, about 39,000 sequences were measured (“fluorescence intensity (a.u.)”: median about 4,300, highest 2% from about 39,000 on). Shown is part of a subset that was picked to be rich in the highest values.
Molecular target: T1, OsSMF1 (Oryza sativa, UniProt Q6ZLB0 1-436)
T1 sequence: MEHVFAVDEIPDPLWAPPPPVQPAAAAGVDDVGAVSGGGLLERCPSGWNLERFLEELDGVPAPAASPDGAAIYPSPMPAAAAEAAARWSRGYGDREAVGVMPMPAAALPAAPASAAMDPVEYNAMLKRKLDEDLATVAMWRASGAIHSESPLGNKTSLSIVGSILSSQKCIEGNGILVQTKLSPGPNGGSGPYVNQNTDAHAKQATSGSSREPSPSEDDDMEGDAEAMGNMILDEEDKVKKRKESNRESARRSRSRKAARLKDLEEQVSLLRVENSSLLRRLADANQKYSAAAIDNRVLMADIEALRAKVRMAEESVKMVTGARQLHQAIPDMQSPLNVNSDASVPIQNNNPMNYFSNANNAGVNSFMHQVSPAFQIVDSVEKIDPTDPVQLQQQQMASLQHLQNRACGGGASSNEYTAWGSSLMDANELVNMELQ
Assay: protein-binding microarray (RPBM); PBS, 2% BSA, 51.3 ng/ul salmon testes DNA, 50 uM zinc acetate, 200 nM TF, 25 C, 1 h; high values mean tight binding
Details: protein: recombinant; tags: N-terminal polyhistidine and DsRed monomer fusion (pET32a); chain copies: 2; label: CyDye5-dUTP incorporated in the synthesized complementary strand; 3' TTTTT single-stranded linker to array surface; dsDNA, one strand shown
Method in brief: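 Transcription factors were each fused at the N-terminus to a polyhistidine tag plus DsRed and expressed in E. coli BL21-CodonPlus before Ni–NTA purification. Binding to a double-stranded custom Agilent array was carried out with 200 nM protein at 25 °C for 1 h in PBS, 2% BSA, salmon testes DNA and 50 µM zinc acetate. The binding signal is per-feature fluorescence intensity, in arbitrary units, on an Axon 4000B scanner.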

| Sequence | binding signal |
| --- | --- |
| CTAAAACAGGCGAGTAGGATATACTACCTTCAATTATATTCGGAGTCACCTAGTGCAG | 40600 fluorescence intensity (a.u.) |
| AGATTGCCATCGGACGCAGTAAAACGTGTCACTACCCCACCGGAGTCACCTAGTGCAG | 7590 fluorescence intensity (a.u.) |
| AGCGTCGCGCCGCGCCACGCCACGCCACGCCACCCCACCACGGAGTCACCTAGTGCAG | 5830 fluorescence intensity (a.u.) |
| AAGCACTCCAAACTGCAACGATTATATCAATAAAATAAAACGGAGTCACCTAGTGCAG | 39000 fluorescence intensity (a.u.) |
| CTTTTGGTCTCGCGCCCACTGACACGTGGGTCCCACGCTCCGGAGTCACCTAGTGCAG | 6100 fluorescence intensity (a.u.) |
| TATAGCAAAGAAAAGTAAAATAAGAGGCATGAGCTCACGCCGGAGTCACCTAGTGCAG | 37800 fluorescence intensity (a.u.) |
| TCCAAAATATTAGCATGGCACAGATTGGCACTACCCTTGTCGGAGTCACCTAGTGCAG | 3280 fluorescence intensity (a.u.) |
| TGCTGCCTTTATCATCACCAAGAGCCACTACCTTGCCTTACGGAGTCACCTAGTGCAG | 4370 fluorescence intensity (a.u.) |
| CATAATATGGTAGTGTTGTTTCTCATGCAAGTATTGGCGTCGGAGTCACCTAGTGCAG | 3160 fluorescence intensity (a.u.) |
| GCAGATCTTGACTATCTCCACGGGATATATACACGGCGGCCGGAGTCACCTAGTGCAG | 22300 fluorescence intensity (a.u.) |
| ATTTCTACCTGACGAAGTGACGATGCACTAGCCAGCTACTCGGAGTCACCTAGTGCAG | 3900 fluorescence intensity (a.u.) |
| GCCTCGAACGACGTGTGGACGCGATGGAAGATGCGTTCTGCGGAGTCACCTAGTGCAG | 3210 fluorescence intensity (a.u.) |
| AGAGAATTATGGAGAGGGGAGGGGAGGGGCAGCAAAAGAGCGGAGTCACCTAGTGCAG | 4210 fluorescence intensity (a.u.) |
| GTTAATTAATACTCTCCGTTTCATATTATAAGGCGTTTGACGGAGTCACCTAGTGCAG | 26400 fluorescence intensity (a.u.) |
| GCGGCGGTGTCTCGCGCCGCCAGCCTACAAATGGGGAGAGCGGAGTCACCTAGTGCAG | 40300 fluorescence intensity (a.u.) |
| GTATTGATGTTCTTACCATAAAAGTAACTCCATGAAAGAACGGAGTCACCTAGTGCAG | 41100 fluorescence intensity (a.u.) |
| CAATTCTACAATATGCCACTGAGTTTACCAAGTTATACAACGGAGTCACCTAGTGCAG | 4020 fluorescence intensity (a.u.) |
| GGAAAGGCGCCACGTAATAAATAGAAACAGACTCAGCACTCGGAGTCACCTAGTGCAG | 6760 fluorescence intensity (a.u.) |
| AGAGAGGGAAGGGAGGGAGGGAGGGAGGAGGGAGAGATCTCGGAGTCACCTAGTGCAG | 6770 fluorescence intensity (a.u.) |
| TTCCTCGCCAACGTAAGCCAATAACATTGTGACGCAATCTCGGAGTCACCTAGTGCAG | 5820 fluorescence intensity (a.u.) |
| GTCCAGATTCGTTGTACTAGAATATGTCAGATCCAGTCCTCGGAGTCACCTAGTGCAG | 3410 fluorescence intensity (a.u.) |
| GGTCGACCCACCGTCTGCCACGTCAGCTTGCTGCCCACCACGGAGTCACCTAGTGCAG | 48400 fluorescence intensity (a.u.) |
| TTCAAATGCCACCTAAGCGCCACGTCAACCCCATAGACTGCGGAGTCACCTAGTGCAG | 39500 fluorescence intensity (a.u.) |

| Sequence | binding signal |
| --- | --- |
| CACCCAAGAACCGGTGGTATTCTTTGGACACGAGAACTTTCGGAGTCACCTAGTGCAG | 39100 fluorescence intensity (a.u.) |
| ATCTCTAAACACCAAATTTGACACCGATCCACGTGCACACCGGAGTCACCTAGTGCAG | 7210 fluorescence intensity (a.u.) |
| CCCTCGCCGCCACGGCGAACCCCTCGCCGCCGCCACCGCCCGGAGTCACCTAGTGCAG | 3570 fluorescence intensity (a.u.) |
| GCTGAGCAGGAGAGGGGCGCCGATCTCCATCCGGCGAGCACGGAGTCACCTAGTGCAG | 5450 fluorescence intensity (a.u.) |
| AAATATAATAAATTTAATGTTAACATATTTTACACGTAAGCGGAGTCACCTAGTGCAG | 9740 fluorescence intensity (a.u.) |
| ATTGCGCAGGCGCAGCAATATTGAATGGCCCAAATGCTAGCGGAGTCACCTAGTGCAG | 23800 fluorescence intensity (a.u.) |
| GTTGCCTTCGTGTCCAGTGGATAGATAAGGATAGGATTTTCGGAGTCACCTAGTGCAG | 65500 fluorescence intensity (a.u.) |
| CCTACACTGAAGTTAAGCAGATCTTCCAGGCCTCGTGTTTCGGAGTCACCTAGTGCAG | 43800 fluorescence intensity (a.u.) |
| CTGCCGGTGGACGGCGGCGGAGAGCTGACTAGCCGAGCCGCGGAGTCACCTAGTGCAG | 3520 fluorescence intensity (a.u.) |
| CTAATATATTGACGTGTAATTCTTTTGTGTGTTTGTGAAACGGAGTCACCTAGTGCAG | 6530 fluorescence intensity (a.u.) |
| ATCGTCGCGGGGCCGCCGACGGCGCGCGGTGTGGCCGACGCGGAGTCACCTAGTGCAG | 6480 fluorescence intensity (a.u.) |
| GCCTTCTTCCTCGCCTGCGGCCGTCTCCGCCACCTCGACCCGGAGTCACCTAGTGCAG | 4040 fluorescence intensity (a.u.) |
| TCTTTGGATATAAAGCAACTACAATTTCAAAGGTAACCAACGGAGTCACCTAGTGCAG | 3460 fluorescence intensity (a.u.) |
| GTGTGAAAAGATGCTGGCCCAATTAATTTGCGCGCGTCATCGGAGTCACCTAGTGCAG | 48700 fluorescence intensity (a.u.) |
| TCCGGAGAGTTGACGCAGCGTCAACCGGGTCCGTCGTTCTCGGAGTCACCTAGTGCAG | 3800 fluorescence intensity (a.u.) |
| TCGATCGACATGGTGAATTGGCGATCGGGTTGGCTCGGCTCGGAGTCACCTAGTGCAG | 3170 fluorescence intensity (a.u.) |
| CACCTAGCATGCATAGGACGAGGCATTTAATTTTACTTATCGGAGTCACCTAGTGCAG | 22000 fluorescence intensity (a.u.) |
| TCCATACATTATTGACGTAATCATAAATATACATCCATGTCGGAGTCACCTAGTGCAG | 3360 fluorescence intensity (a.u.) |
| TTGACCGCTTGACGCGGAGCTCCCCGCCGGCCTCCTCCCCCGGAGTCACCTAGTGCAG | 4540 fluorescence intensity (a.u.) |
| CCAGATATCTTTTACTAAAGGATGGAAATGAGGCGTAATTCGGAGTCACCTAGTGCAG | 29100 fluorescence intensity (a.u.) |
| GGCCAGGCCACCCCAACACGCCAGCCTCCCGGGCCGTTGACGGAGTCACCTAGTGCAG | 3250 fluorescence intensity (a.u.) |
| CTGCTCCACGCATTCACCAACGCTCCCTGCGATGTTTTAGCGGAGTCACCTAGTGCAG | 4260 fluorescence intensity (a.u.) |
